Measurements: PubChem BioAssay (NCATS)
Values joined by “and” are separate entries in the source; they are usually repeats but may differ in a detail not shown here. Equal values may be shown once. Records with an inconclusive call do not appear. Active and inactive are the calls of the source. The call rests on the fitted dose curve; in most records, active means well fitted curve in the direction sought with a large enough effect; inconclusive means small, poorly fitted or top-dose-only effect, or another doubt; inactive means no such curve, though single readings can be large; an effect the other way counts as inactive or inconclusive.

How the values were obtained:
[1] = Quantitative highthroughput screen to assess conditional lethalithy of NOMO1 cells grown in RPMI1640 with untreated serum (RPMI+s) (AID 1963876); further: nearly all actives have a fitted effect of over 35% in size; further: potency means the concentration at half of the fitted maximal effect;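 on viability: 100% = DMSO wells and 0% = empty wells without cells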
Procedure, shortened: (§1)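 Each medium arm—HPLM with 10% dialyzed FBS, or RPMI1640 with 5 mM glucose and 10% untreated or dialyzed FBS—was screened against an 11-point, 3-fold compound titration for 48 h at 37 °C, with CellTiter-Glo luminescence as endpoint.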

[2] = Quantitative highthroughput screen to assess conditional lethalithy of NOMO1 cells grown in RPMI1640 with dialyzed fetal bovine serum (RPMI+ds) (AID 1963877); further: nearly all actives have a fitted effect of over 30% in size; further: potency means the concentration at half of the fitted maximal effect;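 on viability: series mostly up to about 46 µM; 100% = DMSO control wells and 0% = empty wells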
Procedure, shortened: as §1

[3] = Quantitative highthroughput screen to assess conditional lethalithy of P12 Ichikawa cells grown in RPMI1640 with dialyzed fetal bovine serum (RPMI+ds) (AID 1963880); settings: Potency: P12-Ichikawa viability;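 further: 100% = DMSO wells and 0% = empty wells on each plate; nearly all actives have a fitted effect of over 35% in size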
Procedure, shortened: as §1

[4] = Quantitative highthroughput screen to assess conditional lethalithy of P12 Ichikawa cells grown in RPMI1640 with untreated serum (RPMI+s) (AID 1963881); settings: Potency: viability; further: nearly all actives have a fitted effect of over 35% in size; further: potency means the concentration at half of the fitted maximal effect;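 on viability: series mostly up to about 46 µM; 100% = DMSO wells and 0% = empty wells without cells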
Procedure, shortened: as §1

[5] = Quantitative highthroughput screen to assess conditional lethalithy of P12 Ichikawa cells grown in Human Plasma-Like Medium with dialyzed fetal bovine serum (HPLM+ds) (AID 1963879); settings: Potency: viability; further: nearly all actives have a fitted effect of over 35% in size; further: potency means the concentration at half of the fitted maximal effect; on viability: series mostly up to about 46 µM
Procedure, shortened: as §1

[6] = Quantitative highthroughput screen to assess conditional lethalithy of SEM cells grown in RPMI1640 with dialyzed fetal bovine serum (RPMI+ds) (AID 1963884); further: nearly all actives have a fitted effect of over 35% in size; further: potency means the concentration at half of the fitted maximal effect;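 on viability: series mostly up to about 46 µM; 100% = DMSO control wells and 0% = empty wells without cells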
Procedure, shortened: as §1

[7] = Quantitative highthroughput screen to assess conditional lethalithy of SEM cells grown in Human Plasma-Like Medium with dialyzed fetal bovine serum (HPLM+ds) (AID 1963882)
Procedure, shortened: as §1

[8] = Quantitative highthroughput screen to assess conditional lethalithy of SEM cells grown in RPMI1640 with unreated serum (RPMI+s) (AID 1963883); further: nearly all actives have a fitted effect of over 35% in size; further: potency means the concentration at half of the fitted maximal effect;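 on viability: 100% = DMSO wells and 0% = empty wells without cells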
Procedure, shortened: as §1

[9] = Cellular viability qHTS for adrenocortical cancer (ACC) cell line SW-13 (AID 1963989); settings: SW-13 ACC cells viability, CellTiter-Glo, 48 h; activity (max response): active compounds read low;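 further: cells grown in serum-free medium with ITS supplement; on the % scale 0 is the no-effect control and ±100 the full control effect; nearly all actives have a fitted effect of over 65% in size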
Procedure, shortened: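 Luminescent ATP read-out (CellTiter-Glo, 20 min at room temperature) measured metabolically competent SW-13 cells after 48 h compound treatment. Final concentrations spanned up to 46 uM; bortezomib served as positive control.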

[10] = Cellular viability qHTS for adrenocortical cancer (ACC) cell line NCI-H295R (AID 1963990);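 further: 0% = DMSO only wells and -100% = full killing with cytotoxic reference compound; nearly all actives have a fitted effect of over 60% in size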
Procedure, shortened: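 IC50 and maximal efficacy derive from four-parameter logistic modelling of titration curves, with reads scaled between DMSO-only wells (0%) and doxorubicin hydrochloride (100% inhibition). Compounds spanned up to 46 uM over 48 h.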

CCS(=O)(=O)N1CC(CC#N)(n2cc(-c3ncnc4[nH]ccc34)cn2)C1
inactive: Potency [1] | Potency [2] | Potency [3] | Potency [4]

CN[C@H]1[C@@H](O)[C@@H]2O[C@@H]3O[C@H](C)CC(=O)[C@]3(O)O[C@@H]2[C@@H](NC)[C@H]1O
inactive: Potency [1] | Potency [2] | Potency [5] | Potency [3] | Potency [4] | Potency [6]

COc1ccc(CC2=NN3C([C@@H](CCc4ccccc4)[C@@H](C)O)=NC(C)C3C(=O)N2)cc1OC (stereo not given in full)
inactive: Potency [1] | Potency [2] | Potency [5] | Potency [4] | Potency [7] | Potency [8] | Potency [6] | activity (max response) [9] 3.98% | Potency [10]

COC1CCC(C(=O)c2ccc3nc4c(cc3c2)CCCO4)CC1 (stereo not given)
inactive: Potency [1] | Potency [4] | Potency [7] | activity (max response) [9] 3.89% | Potency [10]
active: Potency [2] 18700 nM | Potency [6] 3320 nM

N#Cc1ccc(NC(=O)Nc2ccccc2Br)c2n[nH]nc12
inactive: Potency [1] | Potency [2] | Potency [3] | Potency [4] | Potency [7] | Potency [8] | Potency [6] | activity (max response) [9] -2.82% | Potency [10]

Oc1ccc(C2CNCCc3c2cc(O)c(O)c3Cl)cc1 (stereo not given)
inactive: Potency [1] | Potency [2] | Potency [5] | Potency [4] | Potency [7] | Potency [6] | activity (max response) [9] 2.44% and 14.8% | Potency [10]

Cn1cc(C=CC(=O)c2cccc(F)c2)cc1C=CC(=O)NO
inactive: Potency [1] | Potency [2] | Potency [5] | Potency [4] | Potency [7] | Potency [8] | Potency [6]

O=C(c1ccc(C=Cc2n[nH]c3ccccc23)cc1)N1CCNCC1
active: Potency [1] 469 nM | Potency [2] 935 nM | Potency [5] 935 nM | Potency [4] 935 nM | Potency [8] 166 nM
